# Experimental data published in publication PMC12136788.
# Residue numbers refer to the chain shown, from its start. In all, about 24,000 sequences were measured (“enrichment r”: median about 0.99, highest 2% from about 3.7 on). Shown is part of a subset that was picked to be rich in the highest values.
# T1: UNK ZnF1-3 (human, UniProt Q9C0B0 31-174)
# T1 sequence: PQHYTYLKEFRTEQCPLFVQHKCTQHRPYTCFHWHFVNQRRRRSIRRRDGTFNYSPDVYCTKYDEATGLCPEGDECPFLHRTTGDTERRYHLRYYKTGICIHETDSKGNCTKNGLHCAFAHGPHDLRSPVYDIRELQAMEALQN
# B1: chr7:149068622:149068623:-_ENSMUSG00000025139_ENSMUST00000001950|mus_hu|mus_mus_mus_hu_False|68_108 (ssRNA)
# RNA: GGGAGUUCUACAGUCCGACGAUCGUGCAGGUACUGAGUGUGGCUUGUGGUCUGUCCUGGGUUAGAGCUGCUGGUAACACGGAACAUACCAUCUAGAACGUUCCAGUCCCGCCUGACACCUUCAUUCCCAAUGGAGAAGAAAUCCAACAGAGGAUUGAGCAUCA
# B2: chr2:5814250:5814251:-_ENSMUSG00000025816_ENSMUST00000102981|mus_hu|mus_mus_mus_hu_True|58_58 (ssRNA)
# RNA: GGGAGUUCUACAGUCCGACGAUCUUCCUUUCCGGUUUCUGAAUUUCUGGUAGAACUGCACAGAAUGGUUUGAUAACUUCUAAAAACUUGAUGCCCAUGGCUGCUGCUGGGGAGGCCCAGGGGGAAACCGCGGCCUCGGCGCUGCAACAGAGGAUUGAGCAUCA
# B3: 97007495_97007615_238_CDS_ENSG00000121152_ENST00000240423|human|control|control (ssRNA)
# RNA: GGGAGUUCUACAGUCCGACGAUCCAAUAAGCGAGGUGAGUCAGUGCUGAACUGCAGAUCAAAGACCCUCGAGCGCCUCCGCUGCAGCCGCUCCUUCUCAUCGUCAUUCUGAGGAAAGUCUUCGAGGACUGGGGUGCCAGGAAUCAACAGAGGAUUGAGCAUCA
# B4: 96635784_96638769_164_5pUTR_ENSMUSG00000020876_ENSMUST00000107661|mouse|control|control (ssRNA)
# RNA: GGGAGUUCUACAGUCCGACGAUCCCACAAGCCCAUGGGAAGGGCACAUAGGUGUUCGAGGAAGCUCUUCCGCCUGACAGAAAACCUGUCCCGUCCAUCAAGCAGCUGUUCUCAUUUUUCAGUCGGUAACCCACUCCUUUCACCCAACAGAGGAUUGAGCAUCA
# B5: chr12:39756943:39756944:-_ENSG00000139116_ENST00000544797|hu_mus|hu_hu_hu_mus_False|28_68 (ssRNA)
# RNA: GGGAGUUCUACAGUCCGACGAUCGGUUUGGCUGUUACCCCCAAGGGAAUCCUGCAAGAGUCUUGUCAGCUUGGAAUCUCUGUAAGGGACAUGGGUGGCUCUCUUGCUCUUGUCUCCCAAGGCGCUGAUUACAUUCCCAAGAGCCAACAGAGGAUUGAGCAUCA
# B6: chr16:45382771:45382772:-_ENSMUSG00000022661_ENSMUST00000163230|mus_mus|mus_mus_mus_hu_True|38_38 (ssRNA)
# RNA: GGGAGUUCUACAGUCCGACGAUCCUGGGUCAUGUUAUAAGACAAAUGGACAGGGAGGGCAUGCUUCUCAAAAAAUGUGAGCUAUUGUCUAAGACUAACAAUAUUGCUCUAGCUAUAAAAAUAAGUUAAAUGAAUAAGUUAAGACAACAGAGGAUUGAGCAUCA
# B7: chr19:16212804:16212805:+_ENSG00000167460_ENST00000300933|hu_mus|hu_hu_hu_mus_False|38_98 (ssRNA)
# RNA: GGGAGUUCUACAGUCCGACGAUCAACAAUUCUGGAGAAGAACAUCAAUGUAACAUGGAACAGCAUUAAAGCUCAGUCAGAAGGCACAUGGGCAACAAUGACUAUUUCAGCAUUCUCGCUUGGAAUGCUUAAAGACAAUCUGUUCAACAGAGGAUUGAGCAUCA
# B8: chr4:76721835:76721836:+_ENSG00000138768_ENST00000264904|hu_mus|hu_hu_hu_mus_True|18_28 (ssRNA)
# RNA: GGGAGUUCUACAGUCCGACGAUCGUUUGGCUGGGGUUUCUGAGACGCUCUGGAAUAUAACUCAUGUUUGCUAAUAAAUCCUAGUUUCUCUAUGAAAUUCUCUUUGCAAUCCUCUUCUCAAUCAGUUUGCUUUAGUUUCUCUUUCAACAGAGGAUUGAGCAUCA
# B9: chr16:45382771:45382772:-_ENSMUSG00000022661_ENSMUST00000163230|mus_mus|mus_mus_mus_hu_True|38_78 (ssRNA)
# RNA: B6 RNA with G57A, C66U
# B10: chr16:45382771:45382772:-_ENSMUSG00000022661_ENSMUST00000163230|mus_mus|mus_mus_mus_hu_True|18_38 (ssRNA)
# RNA: B6 RNA with A117U, U121A, A123U, G124A, U125A, U126G
# B11: chr16:45382771:45382772:-_ENSMUSG00000022661_ENSMUST00000163230|mus_mus|mus_mus_mus_hu_True|38_48 (ssRNA)
# RNA: B6 RNA with U87A
# B12: chr4:76721835:76721836:+_ENSG00000138768_ENST00000264904|hu_mus|hu_hu_hu_mus_True|8_28 (ssRNA)
# RNA: GGGAGUUCUACAGUCCGACGAUCGUUUGGCUGGGGUUUCUGAGACGCUCUGGAAUAUAACUCAUGUUUGCUAAUAAAUCCUAGUUUCUCUAUGAAAUUCUCUUUGCAAUCCUCUUCCUCUAUUAGUGUUUUAGCUUUCUCUUUCAACAGAGGAUUGAGCAUCA
# B13: chr3:10015032:10015033:+_ENSMUSG00000027533_ENSMUST00000029046|mus_mus|mus_mus_mus_hu_True|1_28 (ssRNA)
# RNA: GGGAGUUCUACAGUCCGACGAUCGUUUUUACCAUCACAAGUGAUGAUACAAUCUGGCUUGGCCAUUGCGCCCAUUUUUCGCAAAGCUAUUCCCACUCCUAGCUCCUUCAUGUACUCAUCAAAGCCUUUGCUGUCCAUCAGGCGCAACAGAGGAUUGAGCAUCA
# B14: chr7:151048522:151048523:+_ENSG00000013374_ENST00000566856|hu_mus|hu_hu_hu_mus_True|18_78 (ssRNA)
# RNA: GGGAGUUCUACAGUCCGACGAUCCUGUUUCUUAUUUAUUACGAUCUUGAUGUAAUUUUCUUGAAGUCCGAAAGUUUCAGCUAUUUGACACCUCAGGUCUCUACCAGUGACAUGCAAUCGGGUCUCCAACAAGCUUUUCUUAUCCAACAGAGGAUUGAGCAUCA
# B15: chr9:100883651:100883652:-_ENSG00000106789_ENST00000375077|hu_mus|FALSE|FALSE (ssRNA)
# RNA: GGGAGUUCUACAGUCCGACGAUCUCCCAAGGCAAGAAGGAAGGAGCCGAGGGCGGCUUUGCUGCUUGGGUGGUCACUGUGUCAGGGGGCAGUGUUGCUCCAUUAGCCCAAGAACAUAAAAACAUAAUCUUAAAAAAAUAUGACCAACAGAGGAUUGAGCAUCA
# B16: chr19:7991675:7991676:-_ENSG00000104980_ENST00000595831|hu_hu|FALSE|FALSE (ssRNA)
# RNA: GGGAGUUCUACAGUCCGACGAUCCCAAAUCUCAGGCUUAUGCACAAGAUGGAAGAGCACUGUUAAAAUUAAAAAAUGGACCUAAAGUGGCUUGGCUGACGUGGCUAGCGGGCCACUGAGCCGCGGGUCCCGGGUCCCACCCUGCAACAGAGGAUUGAGCAUCA
# B17: chr19:7991675:7991676:-_ENSG00000104980_ENST00000595831|hu_hu|motif|central (ssRNA)
# RNA: B16 RNA with U82G, A83G
# B18: chr11:46405157:46405158:+_ENSG00000110492_ENST00000395566|hu_hu|hu_hu_hu_mus_False|1_98 (ssRNA)
# RNA: GGGAGUUCUACAGUCCGACGAUCCCCUCCCCACUUUGGCUGGGGAGUGUGGGCGUGAGAGGACAGGCGUGAUUGACAGAGCUGACAGGAAGACAAAAGGCACUGGUGGGUUAUAUCUUGGGCCUGUGGGAGAGGAGGCGUGGGCAACAGAGGAUUGAGCAUCA
# B19: 193332725_193333477_540_CDS_ENSG00000198836_ENST00000392438|human|control|control (ssRNA)
# RNA: GGGAGUUCUACAGUCCGACGAUCCCACUGAUCAAAAGUCUUUUUGGCUGUGUAGCCACCCCCAACAGCCGAUCCUAGUAUGAGAUAGCGAAGUUUUAAGAGUCUCGUAGCUAAUCUUGCUGGCCAAAAAUUCCUGCGAGGCUGCAACAGAGGAUUGAGCAUCA
# B20: chr7:54825262:54825263:-_ENSG00000132432_ENST00000352861|hu_hu|motif|central (ssRNA)
# RNA: GGGAGUUCUACAGUCCGACGAUCCCGACUUGGCUCAACAAACUGCAUUACCUGAUCCAUGACUGCCUACCCAACCGACACCGGAAAUGCCAGGGACACGUAGCACUGGAGCUUGCUGAUGGAGGCCCACCGGAACCGGAAUCCCAACAGAGGAUUGAGCAUCA
# B21: chr1:129704038:129704039:+_ENSMUSG00000026349_ENSMUST00000027587|mus_mus|FALSE|FALSE (ssRNA)
# RNA: GGGAGUUCUACAGUCCGACGAUCAGGCCAAAGCUGCCCUCCAAGUGUCGGUUGGCCUGCAUUAAUUACAGCUGUGCCUGCACACUUGUCUCAACAUCAAGUACUGAGGGAAAACGGGAAUGCACUCUGCCUCUGGUCAGUACACAACAGAGGAUUGAGCAUCA
# B22: chr10:110404880:110404881:-_ENSMUSG00000035798_ENSMUST00000041723|mus_hu|motif|central (ssRNA)
# RNA: GGGAGUUCUACAGUCCGACGAUCGUUUUUGUGAUACUUGUCACCAAGGUUAACUGAAACAUUGAAUGUUAAAAGCAAUCGGGUUGGAUCCACACUAUGUGUUCUAUAUGCUGCCCACAUUAAAGGCGUCAUUCCAUUCUGAUCCAACAGAGGAUUGAGCAUCA
# Target: T1, UNK ZnF1-3
# Test: nsRBNS (natural sequence RNA bind-n-seq); RBNS binding buffer (assumed for nsRBNS): 25 mM Tris pH 7.5, 150 mM KCl, 3 mM MgCl2, 0.01% Triton X-100, 500 ug/ml BSA, 20 U/ml SUPERase-In, 4 C; UNK is unkempt and MSI1 is Musashi-1; names of the RNAs are library labels; protein concentration not given here; high values mean tight binding
row,Binder,binding signal
1,B1,0.783 enrichment R
2,B2,1.21 enrichment R
3,B3,1.1 enrichment R
4,B4,1.14 enrichment R
5,B5,0.792 enrichment R
6,B6,16.7 enrichment R
7,B7,1.15 enrichment R
8,B8,0.475 enrichment R
9,B9,13.9 enrichment R
10,B10,10.5 enrichment R
11,B11,8.11 enrichment R
12,B12,0.588 enrichment R
13,B13,0.662 enrichment R
14,B14,0.639 enrichment R
15,B15,2.88 enrichment R
16,B16,4.68 enrichment R
17,B17,3.81 enrichment R
18,B18,2.22 enrichment R
19,B19,1.11 enrichment R
20,B20,1.13 enrichment R
21,B21,0.746 enrichment R
22,B22,0.601 enrichment R
